This is a sample that favours compounds with a hit; in the whole collection about 0.5% have one here.
RGS12 GoLoco inh-1: qHTS Assay for Inhibitors of RGS12 GoLoco Motif Activity (Red Fluorophore) | Guanine nucleotide-binding protein G(i) subunit alpha-1 (Homo sapiens), P63096 | Gai1:RGS12 GoLoco peptide FP, rhodamine, 10 min | Potency, µM (series often up to 61.6 µM), without a hit: at the top dose activity, negative = inhibition, actives largely listed as inhibitors | actives 0.44% (n = 230,000) | AID 880, 2007; active = well fitted inhibition curve with a large enough effect, not every such curve was filed as active; inactive = no such curve, though single readings can be large or run the other way; note: potency is the fitted concentration of half-maximal effect; % is set by controls: 0 for no effect and ±100 for the full control effect; nearly all actives have a fitted effect of over 30% in size
Target sequence (P63096 whole entry, looked up): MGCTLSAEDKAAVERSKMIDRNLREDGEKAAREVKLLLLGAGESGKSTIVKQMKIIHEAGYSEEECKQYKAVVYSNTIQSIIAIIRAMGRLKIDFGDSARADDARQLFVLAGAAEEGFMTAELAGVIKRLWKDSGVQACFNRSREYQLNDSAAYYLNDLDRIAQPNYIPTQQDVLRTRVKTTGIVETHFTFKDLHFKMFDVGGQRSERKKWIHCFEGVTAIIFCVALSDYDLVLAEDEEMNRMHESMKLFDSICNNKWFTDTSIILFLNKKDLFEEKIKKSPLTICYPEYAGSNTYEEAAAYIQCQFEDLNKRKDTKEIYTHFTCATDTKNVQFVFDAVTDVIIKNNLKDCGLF
TR SRC2 fluor cs: Total Fluorescence Counterscreen for Inhibitors of the Interaction of Thyroid Hormone Receptor and Steroid Receptor Coregulator 2 | Potency, µM (top dose mostly 106 µM), for the others: top-dose fluorescence change, negative = quenching | TRb/SRC2 Texas Red total fluorescence interference | actives 0.29% (n = 280,000); active = well fitted curve in either direction with a large enough effect; inconclusive = small, poorly fitted or top-dose-only effect; note: potency is the fitted concentration of half-maximal effect; % is set by controls: 0 for no effect and ±100 for the full control effect
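Flags fluorescent or light-absorbing compounds by total fluorescence, S + 2P, at 555 nm excitation and 632 nm emission. Mixture: 20 nM Texas Red SRC2 peptide, 0.6 uM human TRb LBD, 1 uM T3, 5% DMSO; compound exposure 5 h at ambient temperature.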
TRb SRC2 PPI: qHTS for Inhibitors of the Interaction of Thyroid Hormone Receptor and Steroid Receptor Coregulator 2; Thyroid hormone receptor beta (Homo sapiens), P10828; TRbeta-SRC2 peptide binding, fluorescence polarization; receptor liganded with 1 µM T3; Potency, µM (top dose mostly 106 µM), for inactives: at the highest dose activity change, negative = inhibition, actives largely listed as inhibitors; actives 0.065% (n = 280,000);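 note: potency is the fitted concentration of half-maximal effect; plate controls were bound peptide for no effect and peptide without receptor for full effect; nearly all actives have a fitted effect of over 50% in size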
Target sequence (P10828 whole entry, looked up): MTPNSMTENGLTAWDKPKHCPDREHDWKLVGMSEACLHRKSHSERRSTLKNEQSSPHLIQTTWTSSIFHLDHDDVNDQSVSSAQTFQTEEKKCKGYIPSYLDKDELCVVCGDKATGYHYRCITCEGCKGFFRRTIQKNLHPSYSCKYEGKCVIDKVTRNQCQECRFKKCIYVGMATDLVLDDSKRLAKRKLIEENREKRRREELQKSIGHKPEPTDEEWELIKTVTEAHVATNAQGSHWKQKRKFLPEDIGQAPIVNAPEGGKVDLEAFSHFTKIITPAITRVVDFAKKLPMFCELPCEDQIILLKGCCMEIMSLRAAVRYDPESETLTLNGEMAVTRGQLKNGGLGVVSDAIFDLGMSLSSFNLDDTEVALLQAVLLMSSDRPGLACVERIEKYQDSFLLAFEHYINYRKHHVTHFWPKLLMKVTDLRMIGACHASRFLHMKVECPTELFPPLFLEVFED
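Human TRb ligand-binding domain (0.6 uM) is mixed with 20 nM Texas Red SRC2 peptide and 1 uM T3; after compound addition and 5 hr at ambient temperature, polarization is measured and normalized to unbound and bound controls.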
Menin-MLL TR inh: qHTS Assay for Inhibitors Targeting the Menin-MLL Interaction in MLL Related Leukemias: Competition With Texas Red Labeled MLL-derived Mutant Peptide | Menin + Texas Red MLL mutant peptide, fluorescence polarization | O00255 | AID 1768, 2009 | Potency, µM (series often up to 61.6 µM), inactives show at the top dose FP activity change, negative = inhibition, usual class: inhibitors | actives 0.23% (n = 270,000); active = well fitted inhibition curve with a large enough effect in the polarisation, with a control signal flat, not every such curve was filed as active; inconclusive = small, poorly fitted or top-dose-only effect, or effect the other way, or a change in a side signal; inactive = no such curve, though single readings can be large or run the other way; the % refers to the polarisation; note: potency is the fitted concentration of half-maximal effect; % of control where 0% means no effect
Menin-MLL FL inh: qHTS Assay for Inhibitors Targeting the Menin-MLL Interaction in MLL Related Leukemias: Competition With Fluorescein Labeled MLL-derived Peptide | Fluorescence polarization, fluorescein-MLL peptide displacement from menin | FP activity change, % at 61.4 µM | 290,000 tested, under 10 active | AID 1766, 2009; active = well fitted curve in the direction sought with a large enough effect in the polarisation, not every such curve was filed as active; inconclusive = small, poorly fitted or top-dose-only effect, or effect the other way, or a change in a side signal; inactive = no such curve, though single readings can be large or run the other way; the % refers to the polarisation; note: % of control where 0% means no effect
CXXC DNA block: qHTS Fluorescence Polarization Assay for Inhibitors of MLL CXXC domain - DNA interaction; Histone-lysine N-methyltransferase 2A (Homo sapiens), Q03164; MLL-CXXC / FITC-HOXA9 DNA fluorescence polarization; Potency, µM (top dose mostly 115 µM), for the others: top-dose activity change, negative = inhibition, hits mostly inhibitors; actives 0.037% (n = 290,000); AID 2662, 2010; active = well fitted inhibition curve with a large enough effect in the polarisation, with a control signal flat, not every such curve was filed as active; inconclusive = small, poorly fitted or top-dose-only effect, or effect the other way, or a change in a side signal; inactive = no such curve, though single readings can be large or run the other way; the % refers to the polarisation; note: potency is the fitted concentration of half-maximal effect
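Fluorescence polarization: 7 uM MLL-CXXC (stock) preincubated 5 min with compounds, then 50 nM fluorescein-HOX-A9 DNA (stock) added; 30 min ambient. Buffer 50 mM Tris-HCl pH 7.5, 50 mM NaCl, 1 mM DTT, 0.05% BSA.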
RGS12 GoLoco inh-2: Confirmation qHTS Assay for Inhibitors of RGS12 GoLoco Motif Activity (Red Fluorophore) | shares compounds with RGS12 GoLoco inh-1 | Gai1/rhodamine-RGS12 GoLoco peptide fluorescence polarization | Potency, µM (series often up to 57.1 µM), inactives show top-dose activity, negative = inhibition, actives largely listed as inhibitors | actives 50% (n = 110)
MLL CXXC Fl: qHTS Fluorescence Polarization (FP) Assay for Inhibitors of MLL CXXC domain - DNA interaction: Fluorescein FP; MLL CXXC-DNA binding, fluorescein FP; Potency, µM (doses to about 345 µM), inactives show at the top dose activity change, negative = inhibition, usual class: inhibitors; shares compounds with CXXC DNA block; actives 70% (n = 200); note: potency is the fitted concentration of half-maximal effect; nearly all actives have a fitted effect of over 80% in size
MLL CXXC FP-TR: qHTS Fluorescence Polarization (FP) Assay for Inhibitors of MLL CXXC domain - DNA interaction: Texas Red FP | shares compounds with CXXC DNA block | AID 624161, 2012 | Potency, µM (doses to about 345 µM), without a hit: top-dose activity change, negative = inhibition, most hits filed as inhibitors | MLL CXXC-DNA binding, Texas Red fluorescence polarization | actives 40% (n = 200); note: potency is the fitted concentration of half-maximal effect; % is set by controls: 0 for no effect and ±100 for the full control effect; nearly all actives have a fitted effect of over 75% in size
MLL CXXC TRF: qHTS Fluorescence Polarization (FP) Assay for Inhibitors of MLL CXXC domain - DNA interaction: HTRF Assay; shares compounds with CXXC DNA block; MLL CXXC-DNA binding, HTRF, biochemical; Potency, µM (highest dose often 172 µM), without a hit: at the top dose activity change, negative = inhibition, most hits filed as inhibitors; actives 30% (n = 210); AID 624162, 2012; note: % is set by controls: 0 for no effect and ±100 for the full control effect; nearly all actives have a fitted effect of over 80% in size
Numbers without * were called inactive; ? = inconclusive; . = no result shown; [ ] = dose if it differs, or a comment. Unless noted, calls come from the whole dose curve; as a rule, active = well fitted curve in the direction sought with a large enough effect; inconclusive = small, poorly fitted or top-dose-only effect, or another doubt; inactive = no such curve, though single readings can be large; an effect the other way counts as inactive or inconclusive.

SMILES	RGS12 GoLoco inh-1	TR SRC2 fluor cs	TRb SRC2 PPI	Menin-MLL TR inh	Menin-MLL FL inh	CXXC DNA block	others
Cc1cc(OCC(=O)N[C@@H](Cc2ccccc2)C(=O)O)c2c3c(c(=O)oc2c1)CCCC3	.	.	.	4%	-1	-26%
ClC1=C(Cl)[C@@]2(Cl)[C@H]3C[C@@H](Cl)[C@H](Cl)[C@H]3[C@@]1(Cl)C2(Cl)Cl	.	-2%[201 µM]	-7%[201 µM]	.	.	.
CCC(CO)NC(=O)[C@@H]1C=C2c3cccc4[nH]cc(c34)C[C@H]2N(C)C1 (some centres not stated)	-8%	-1%	2%	-17%	?	35µM*	MLL CXXC Fl=159µM*;MLL CXXC FP-TR=?;MLL CXXC TRF=24%
CCCCOCCOC(C)=O	.	1%[201 µM]	2%[201 µM]	.	.	.
CC(=O)[C@@]1(O)CC[C@H]2[C@@H]3CC=C4C[C@@H](O)CC[C@]4(C)[C@H]3CC[C@@]21C	4%	-5%	3%	-6%	-6	-1%
CNC(=O)O/N=C/C(C)(C)S(C)(=O)=O	.	2%[201 µM]	1%[201 µM]	.	.	.
O=C1NC(=O)N(c2ccccc2)C(=O)/C1=C/c1ccc(Sc2ccccc2)o1	46%	22%	?	?	?	3%
NC(N)=Nc1ccc2[nH]c3c(c2c1)C[C@@]1(O)[C@H]2Cc4ccc(O)c5c4[C@@]1(CCN2CC1CC1)[C@H]3O5	2.8µM*	-2%	-2%	2%	-3	15%	RGS12 GoLoco inh-2=7.9µM*
CNC(=O)OCCc1n(C)cc[n+]1C	1.6µM*	-1%	-8%	-1%	7	9%
O=C(NC(=O)c1c(F)cccc1F)Nc1cc(Cl)c(OC(F)(F)C(F)F)c(Cl)c1	.	-2%[201 µM]	7%[201 µM]	.	.	.
O=C(O)CCn1cc(C=C2C(=O)NC(=S)NC2=O)c(-c2ccccc2)n1	28µM*	-1%	7%	28%	2	32µM*	MLL CXXC Fl=4µM*;MLL CXXC FP-TR=89µM*;MLL CXXC TRF=6.1µM*
O=C1NC(=O)N(c2ccccc2F)C(=O)/C1=C/c1ccc(Sc2nc3ccccc3[nH]2)o1	-180%	45µM*[fluorescent]	?	?	?	34%
CC(=O)NC1N=C(C)N(c2ccccc2)C1=O (configuration not stated)	-53%	1%	32µM*	-5%	-29	2%
C=C1C(O)(c2ccccc2)C2CC[N+]1(C)CC2 (configuration not stated)	10µM*	-1%	-6%	5%	4	14%	RGS12 GoLoco inh-2=?
CCCC[N+]12CCC(CC1)C(=C(c1ccccc1)c1ccccc1)C2	7.9µM*	1%	-3%	-17%	0	0%	RGS12 GoLoco inh-2=16µM*
CCn1nc(-c2cccs2)nc2c(=O)n(C)c(=O)nc1-2	6%	-6%	?	?	-11	?	MLL CXXC Fl=?;MLL CXXC FP-TR=?;MLL CXXC TRF=47%
CCOP(=O)(OCC)SCSP(=S)(OCC)OCC	.	-2%[201 µM]	0%[201 µM]	.	.	.
COc1ccc(CCN)cc1O	11%	0%	5%	?	-2	9%
C[N+]12CCC(CC1)C(C#N)(N1CCOCC1)C2 (configuration not stated)	2.2µM*	-1%	3%	-2%	1	16%	RGS12 GoLoco inh-2=?
O=C(O)c1cc[c]([Hg][Cl])cc1	1.3µM*	-5%	2%	-3%	2	-2%
O=C(O)c1cccc2c1NC(C(=O)O)C1CC(Sc3ccccc3[N+](=O)[O-])C(Cl)C21 (configuration not stated)	2%	?	-11%	22µM*	-12	8%
CN1C[C@@H](CO)C=C2c3cccc4[nH]cc(c34)CC21 (some centres not stated)	-12%	-1%	-8%	1%	?	.
CCN(CC)c1ccc(C=C2C(=O)N(C)C(=S)N(C)C2=O)o1	203%	2%	3%	8%	?	94%
Cc1ccc(/C=C2\C(=O)NC(=S)N(c3ccccc3F)C2=O)s1	318%	-3%	2%	?	?	-23%
COC(=O)N(OC)c1ccccc1COc1ccn(-c2ccc(Cl)cc2)n1	.	2%[201 µM]	-5%[201 µM]	.	.	.
CC(C)C[C@H]1C(=O)N2CCCC2[C@]2(O)O[C@](NC(=O)[C@@H]3C=C4c5cccc6[nH]cc(c56)CC4N(C)C3)(C(C)C)C(=O)N12 (some centres not stated)	60%	28%	-9%	?	?	?
O=C1NC(=O)N(c2ccc3c(c2)OCO3)C(=O)/C1=C\c1ccc(-c2ccccc2C(=O)O)o1	41%	0%	-3%	.	23	14µM*	MLL CXXC Fl=14µM*;MLL CXXC FP-TR=45µM*;MLL CXXC TRF=19µM*
Clc1ccc([C@]2(Cn3cncn3)C[C@@H](Br)CO2)c(Cl)c1	.	-1%[201 µM]	-1%[201 µM]	.	.	.
CSC[C@H](NC(=O)COc1cc2c(c3oc(=O)c(C)c(C)c13)CCC(C)(C)O2)C(=O)O	.	.	.	-6%	1	?	MLL CXXC Fl=?;MLL CXXC FP-TR=?;MLL CXXC TRF=16%
